PubChem BioAssay AID588689 (Southern Research Specialized Biocontainment Screening …, 2011)
Out of some 340,000 compounds screened, about 1,000 (0.29%) were called active. Cut-off read from the data, not from the text of the source: inconclusive = inhibition above about 29% without an active follow-up result; inactive = below that. The list is a sample of the results. Results with a measured potency or affinity are listed apart.

Target: Genome polyprotein (Dengue virus type 2 (strain 16681-PDK53)) (UniProt P29991)
Assay: flavivirus cap methylation enzyme inhibition – biochemical, confirmation dose response, primary screen (AID 588689)
Details: Dengue-2 NS5 methyltransferase capping enzyme assay, at 25 µM, stronger effect = higher value
[1] = measured here: pilot screen replicate inhibition

SMILES | inhibition | inhibition [1]
Cc1cccc(S(=O)(=O)Nc2ccc(-n3c(C)nc4ccccc4c3=O)cc2)c1 | -5.8% (inactive) | 
CSc1nc(O)c(C(c2ccc(C)cc2)c2c(O)nc(SC)[nH]c2=O)c(=O)[nH]1 | 5.27% (inactive) | 4.26%
COc1nc(SC)nc(Cl)c1Cc1ccc(OC(C)C)cc1 | -6.55% (inactive) | 
CSc1nc(O)c(C(c2ccccc2)c2c(O)nc(SC)[nH]c2=O)c(=O)[nH]1 | -1.55% (inactive) | 
C=CCOc1ccc(Oc2cc(C)nc(SC)n2)nn1 | -6.11% (inactive) | 
C=CCOc1ccc(S(C)(=O)=O)cc1 | 1.32% (inactive) | 
CSc1nc(Cl)c(Cc2ccc(OC(C)C)cc2)c(N(C)C)n1 | -2.55% (inactive) | 
CN1CCN(C(=O)/C(=C/c2cn(S(=O)(=O)N(C)C)c3ccccc23)NC(=O)c2ccccc2F)CC1 | -5.9% (inactive) | 
CCC(C(=O)Nc1cccnc1)n1c(=O)[nH]c2ccccc2c1=O (stereo not given) | -5.9% (inactive) | 
Cc1ccc(NC(=O)C2CCCN(C(=O)Nc3ccc(F)cc3)C2)cc1 (stereo not given) | -4.13% (inactive) | 
Cc1cc(=O)[nH]c(-c2cccs2)n1 | 10.8% (inactive) | 
CC[C@H](C)Cc1cn([C@@H](CCCN=C(NC(=O)OC(C)(C)C)NC(=O)OC(C)(C)C)C(=O)NCCCCCCCCCCC(=O)N2CCN(C(=O)OC(C)(C)C)CC2)nn1 | -0.83% (inactive) | 
Cc1csc(N(C(=O)c2cccc(S(=O)(=O)N(C)C)c2)c2ccccc2)n1 | -1.38% (inactive) | 
CCC(C(=O)OCC(=O)Nc1ccc2[nH]c(=O)[nH]c2c1)c1ccccc1 (stereo not given) | 2.16% (inactive) | 
COc1ccc(N(CC(=O)NCCSCc2ccco2)S(=O)(=O)c2ccccc2)cc1 | -3.68% (inactive) | 
Fc1cccc(/C=N/Nc2nccnc2Cl)c1 | -2.31% (inactive) | 
Cc1ccc([C@H]2C(C(=O)O)=CC[C@@H](c3ccc(C)cc3)N2S(=O)(=O)c2ccccc2C)cc1 | 13.7% (inactive) | 
Cc1ccccc1S(=O)(=O)N1[C@@H](c2ccc(Cl)cc2)C(C(=O)O)=CC[C@H]1c1ccc(Cl)cc1 | 23.8% (inactive) | 2.15%
Cc1ccccc1S(=O)(=O)N1[C@@H](c2ccccc2)C(C(=O)O)=CC[C@H]1c1ccc(Cl)cc1 | 12.8% (inactive) | 

SMILES | inhibition | inhibition [1]
Cc1ccc([C@@H]2CC=C(C(=O)O)[C@H](c3ccccc3)N2S(=O)(=O)c2ccccc2C)cc1 | 11.1% (inactive) | 
COc1cccc(NC(=O)c2ccc(N3C(=O)C4CC=CCC4C3=O)cc2)c1 (stereo not given) | 0.77% (inactive) | 
CN(C)C(CNC(=O)C1CCN(S(=O)(=O)c2cccc(C(F)(F)F)c2)CC1)c1ccccc1 (stereo not given) | 0% (inactive) | 
O=C(COc1ccc(F)c(Cl)c1)Nc1ccc(N2CCOCC2)cc1 | -11.9% (inactive) | 
CN1C(=O)/C(=C2\SC(=S)N(C(CCC(=O)O)C(=O)O)C2=O)c2ccccc21 (stereo not given) | 8.73% (inactive) | 
CCCC(C(=O)O)N1C(=O)/C(=C/c2cccn2C)SC1=S (stereo not given) | -53.1% (inactive) | 
Cc1c(N2C(=O)/C(=C3\C(=O)N(CC(=O)O)c4ccccc43)SC2=S)c(=O)n(-c2ccccc2)n1C | 36.3% (inactive) | 
O=C(O)C(Cc1ccc(O)cc1)N1C(=O)c2ccccc2C1=O (stereo not given) | -2.65% (inactive) | 
O=C(Nc1ccccc1)N1CCNCC1 | -6.32% (inactive) | 
CC1(C)OC1(C#N)c1ccccc1 (stereo not given) | -5.44% (inactive) | 
CCN(CC)S(=O)(=O)c1ccc(Nc2ccc(-c3ccc4c(c3)OCCO4)nn2)cc1 | -4.94% (inactive) | 
CC(=O)N1CCN(c2ccc(NC(=S)NC(=O)c3ccc(C)c([N+](=O)[O-])c3)cc2)CC1 | -2.35% (inactive) | 
O=C(NC(=O)c1cc([N+](=O)[O-])ccc1Cl)C1=C(N2CCCC2)COC1=O | -8.37% (inactive) | 
Cn1c(=N)c(S(=O)(=O)c2ccccc2)cc2c(=O)n3ccccc3nc21 | -8.12% (inactive) | 
CCOC(=O)C1(C)/C(=N/Nc2ccccc2Cl)C(=O)C(=O)N1c1ccccc1 (stereo not given) | -3.23% (inactive) | 
CCOC(=O)C1(C)/C(=N/Nc2ccc(Cl)cc2)C(=O)C(=O)N1c1ccccc1 (stereo not given) | 3.28% (inactive) | 
COC(C[C@@H](O)C[C@H](O)[C@@H](C)OCc1ccccc1)OC | -8.19% (inactive) | 
CC/C(=N/NC(=O)c1ccc2c(c1)OCO2)c1ccccc1O | 3.08% (inactive) | 
Cc1cccc(CN2CCN(CC(=O)N3CCCC3)C2=O)c1 | -5.66% (inactive) | 

SMILES | inhibition | inhibition [1]
CC(=O)C1=C(O)C(=O)N(Cc2cccnc2)C1c1ccc(C(C)C)cc1 (stereo not given) | -5.44% (inactive) | 
CC(=O)C1=C(O)C(=O)N(c2cc(C(C)(C)C)on2)C1c1ccc(Br)cc1 (stereo not given) | 13.1% (inactive) | 
Cc1cccc(CN2CCN(C(c3ccccc3)c3ccc(Cl)cc3)CC2)c1 (stereo not given) | 2.93% (inactive) | 
CC1=NN(Cc2ccccc2)C(=O)C1C(c1ccncc1)C(C#N)C#N (stereo not given) | 13.5% (inactive) | 
CC1=NNC(=O)C1C(c1ccc(F)cc1)C(C#N)C#N (stereo not given) | -10.2% (inactive) | 
CC1=NNC(=O)C1C(c1ccccc1)C(C#N)C#N (stereo not given) | -4.84% (inactive) | 
S=C(N/N=C/c1ccc(Br)cc1)N1CCCCC1 | 2.36% (inactive) | 
CC(C)c1ccc(S(=O)(=O)N2CCN(C(=O)CCNS(=O)(=O)c3ccccc3F)CC2)cc1 | 2.2% (inactive) | 
CCN1CCN(C(=O)/C=C/c2ccc(OC)cc2)CC1 | 0% (inactive) | -2.12%
CCn1c([N+](=O)[O-])nc2c1c(=O)[nH]c(=O)n2C | -10.1% (inactive) | 
Cc1ccc(SC(CC(=O)c2ccc(F)cc2)C(=O)O)cc1 (stereo not given) | 0% (inactive) | 
Cc1ccc(SC(CC(=O)c2ccc(C)cc2)C(=O)O)cc1 (stereo not given) | 16.8% (inactive) | 
CSc1ccccc1OCc1cc(C(=O)N2CCN3CCCC3C2)no1 (stereo not given) | -0.87% (inactive) | 
Cc1ccc(/C=C2/C(=O)ON=C2c2ccccc2)o1 | 19.3% (inactive) | 
O=C1/C(=C\c2ccc(-c3ccccc3[N+](=O)[O-])o2)C(c2ccccc2)=NN1c1ccccc1 | 68.8% (inactive) | 
O=C1ON=C(c2ccc(Cl)c([N+](=O)[O-])c2)/C1=C/c1cccc([N+](=O)[O-])c1O | -5.11% (inactive) | 
O=C1ON=C(c2ccccc2[N+](=O)[O-])/C1=C/c1cccc([N+](=O)[O-])c1O | -2.21% (inactive) | 
COc1ccc(-c2ccc(/C=C3\C(=O)N(c4ccccc4)N=C3c3ccccc3)o2)c([N+](=O)[O-])c1 | 6.61% (inactive) | 
COc1cc([N+](=O)[O-])ccc1-c1ccc(/C=C2\C(=O)ON=C2c2ccccc2)o1 | 30.1% (inactive) | 
